The full list was thinned out, with the strongest signals kept by preference.
Tests used:
Assay in all cases: glycan array binding signal (z-score within array); higher = stronger binding
Settings in all cases: glycan notation: IUPAC condensed, linker removed
[1] = target: Fuc(a1-2)Gal(b1-3)GalNAc(b1-3)Gal(a1-4)Gal(b1-4)Glc
Summary of the method: (§1)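 Glycan array binding is given as a within-array Z-score, which can be read as non-binding when negative. The arrays, 3228 of them, came from the Consortium for Functional Glycomics database and were retained only where the protein sequence was available. Z-scores were averaged across arrays of the same protein sequence at different concentrations or buffers and across linkers.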

[2] = target: Fuc(a1-2)Gal(b1-4)GlcNAc(b1-2)[Fuc(a1-2)Gal(b1-4)GlcNAc(b1-4)]Man(a1-3)[Fuc(a1-2)Gal(b1-4)GlcNAc(b1-2)Man(a1-6)]Man(b1-4)GlcNAc(b1-4)GlcNAc
Summary of the method: as §1

[3] = target: Fuc(a1-2)Gal(b1-4)[Fuc(a1-3)]GlcNAc
Summary of the method: as §1

[4] = target: Fuc(a1-2)Gal(b1-4)[Fuc(a1-3)]GlcNAc(b1-2)Man(a1-3)[Fuc(a1-2)Gal(b1-4)[Fuc(a1-3)]GlcNAc(b1-2)Man(a1-6)]Man(b1-4)GlcNAc(b1-4)[Fuc(a1-6)]GlcNAc
Summary of the method: as §1

[5] = target: Fuc(a1-2)[Gal(a1-3)]Gal(b1-3)GalNAc(b1-3)Gal(a1-4)Gal(b1-4)Glc
Summary of the method: as §1

[6] = target: Fuc(a1-2)[Gal(a1-3)]Gal(b1-4)GlcNAc
Summary of the method: as §1

[7] = target: Fuc(a1-2)[GalNAc(a1-3)]Gal(b1-4)GlcNAc(b1-3)GalNAc
Summary of the method: as §1

[8] = target: Fuc(a1-2)[GalNAc(a1-3)]Gal(b1-4)GlcNAc(b1-6)GalNAc
Summary of the method: as §1

[9] = target: Fuc(a1-3)[Gal(b1-4)]GlcNAc(b1-2)Man(a1-3)[Fuc(a1-3)[Gal(b1-4)]GlcNAc(b1-2)Man(a1-6)]Man(b1-4)GlcNAc(b1-4)GlcNAc
Summary of the method: as §1

[10] = target: Fuc(a1-3)[Gal(b1-4)]GlcNAc(b1-3)GalNAc
Summary of the method: as §1

[11] = target: Gal(a1-3)Gal(b1-3)[Fuc(a1-4)]GlcNAc(b1-2)Man(a1-3)[Gal(a1-3)Gal(b1-3)[Fuc(a1-4)]GlcNAc(b1-2)Man(a1-6)]Man(b1-4)GlcNAc(b1-4)GlcNAc
Summary of the method: as §1

[12] = target: Gal(a1-3)Gal(b1-4)GlcNAc(b1-2)Man(a1-3)[Gal(a1-3)Gal(b1-4)GlcNAc(b1-2)Man(a1-6)]Man(b1-4)GlcNAc(b1-4)GlcNAc
Summary of the method: as §1

[13] = target: Gal(a1-3)Gal(b1-4)[Fuc(a1-3)]GlcNAc(b1-2)Man(a1-3)[Gal(a1-3)Gal(b1-4)[Fuc(a1-3)]GlcNAc(b1-2)Man(a1-6)]Man(b1-4)GlcNAc(b1-4)GlcNAc
Summary of the method: as §1

[14] = target: Gal(a1-4)Gal(b1-3)GlcNAc(b1-2)Man(a1-3)[Gal(a1-4)Gal(b1-3)GlcNAc(b1-2)Man(a1-6)]Man(b1-4)GlcNAc(b1-4)GlcNAc
Summary of the method: as §1

[15] = target: Gal(b1-3)GlcNAc(b1-2)Man(a1-3)[Gal(b1-3)GlcNAc(b1-2)Man(a1-6)]Man(b1-4)GlcNAc(b1-4)GlcNAc
Summary of the method: as §1

[16] = target: Gal(b1-3)GlcNAc(b1-3)Gal(b1-4)GlcNAc
Summary of the method: as §1

[17] = target: Gal(b1-3)[Neu5Ac(a2-6)]GlcNAc(b1-4)Gal(b1-4)Glc
Summary of the method: as §1

[18] = target: Gal(b1-4)GlcNAc(b1-3)Gal(b1-4)GlcNAc(b1-2)[Gal(b1-4)GlcNAc(b1-3)Gal(b1-4)GlcNAc(b1-6)]Man(a1-6)[Gal(b1-4)GlcNAc(b1-3)Gal(b1-4)GlcNAc(b1-2)Man(a1-3)]Man(b1-4)GlcNAc(b1-4)[Fuc(a1-6)]GlcNAc
Summary of the method: as §1

[19] = target: Gal(b1-4)GlcNAc(b1-3)Gal(b1-4)GlcNAc(b1-3)Gal(b1-4)GlcNAc(b1-2)Man(a1-3)[Gal(b1-4)GlcNAc(b1-3)Gal(b1-4)GlcNAc(b1-3)Gal(b1-4)GlcNAc(b1-2)Man(a1-6)]Man(b1-4)GlcNAc(b1-4)GlcNAc
Summary of the method: as §1

[20] = target: Gal(b1-4)GlcNAc(b1-3)Gal(b1-4)GlcNAc(b1-3)Gal(b1-4)GlcNAc(b1-2)[Gal(b1-4)GlcNAc(b1-3)Gal(b1-4)GlcNAc(b1-3)Gal(b1-4)GlcNAc(b1-6)]Man(a1-6)[Gal(b1-4)GlcNAc(b1-3)Gal(b1-4)GlcNAc(b1-3)Gal(b1-4)GlcNAc(b1-2)Man(a1-3)]Man(b1-4)GlcNAc(b1-4)[Fuc(a1-6)]GlcNAc
Summary of the method: as §1

[21] = target: Gal(b1-4)GlcNAc(b1-3)Gal(b1-4)GlcNAc(b1-3)Gal(b1-4)GlcNAc(b1-3)Gal(b1-4)GlcNAc(b1-2)Man(a1-3)[Gal(b1-4)GlcNAc(b1-3)Gal(b1-4)GlcNAc(b1-3)Gal(b1-4)GlcNAc(b1-3)Gal(b1-4)GlcNAc(b1-2)Man(a1-6)]Man(b1-4)GlcNAc(b1-4)[Fuc(a1-6)]GlcNAc
Summary of the method: as §1

[22] = target: Gal(b1-4)GlcNAc(b1-3)Gal(b1-4)GlcNAc(b1-3)[Gal(b1-4)GlcNAc(b1-3)Gal(b1-4)GlcNAc(b1-6)]GalNAc
Summary of the method: as §1

[23] = target: Gal(b1-4)GlcNAc(b1-6)[Gal(b1-4)GlcNAc(b1-3)]GalNAc
Summary of the method: as §1

Gal6S(b1-4)GlcNAc6S = target: Gal6S(b1-4)GlcNAc6S
Summary of the method: as §1

GalNAc(b1-3)GlcNAc = target: GalNAc(b1-3)GlcNAc
Summary of the method: as §1

[24] = target: GalNAc(b1-4)GlcNAc(b1-2)Man(a1-3)[GalNAc(b1-4)GlcNAc(b1-2)Man(a1-6)]Man(b1-4)GlcNAc(b1-4)GlcNAc
Summary of the method: as §1

Glc(b1-4)Glc = target: Glc(b1-4)Glc
Summary of the method: as §1

B1: PX14343E-bfa-545-24-545 (Bacteroides fragilis) (protein)
chain: LDRYPQEELSDGSFWKTPDDANKVVSDLYGYLSTWDQDNDINSDNATMGIKWAAGNVSKGIYDPADQGWSGDYANVRQCNLILSKIDEIPDYPEADKTKALGQVYFFRAYIYFNLIRSFGDVPYIDKPLDLKDMEGITRMPRAEVYEKIMADFDKAIAALPTEWGASDYGRVTKGAAMAMKARAALYYGNWDTAATEAKNVMDLGLYELYDKDNTGKYAELFWEKADGCDEFILVTQFNYPDKTHYLMGWECFPTKGWGGMNPTQSLVDAFEDSEGAPISKSKIYDPTDPFKNRDPRLEVDILHDGEEMYGVTIKVAPLASSGSTGINQHNDATETGYYGQKWLDPSLDPLSDGWNMGKDWVHIRYAEVLLTYAEAKNELQGLDPEAFDAVNQVRRRVGMPELQNTDPSKPTYCATQDDLRQRIRNEWRVEFCLEGGKRMWDIRRWGIAKDVLNAPFEGLKYKIVDNPNDPDKKVDGGKMCILYQGDPIILSGSRYSDNNYLFPVPQSEIDLNPALTQNPGY
- glycan array binding signal (z-score) [1]: -0.281
- glycan array binding signal (z-score) [2]: -0.211
- glycan array binding signal (z-score) [3]: -0.665
- glycan array binding signal (z-score) [4]: 0.859
- glycan array binding signal (z-score) [5]: -0.61
- glycan array binding signal (z-score) [6]: -0.855
- glycan array binding signal (z-score) [7]: -0.508
- glycan array binding signal (z-score) [8]: 0.103
- glycan array binding signal (z-score) [9]: 4.63
- glycan array binding signal (z-score) [10]: 1.3
- glycan array binding signal (z-score) [11]: 2.95
- glycan array binding signal (z-score) [12]: 4.55
- glycan array binding signal (z-score) [13]: 3.48
- glycan array binding signal (z-score) [14]: 2.18
- glycan array binding signal (z-score) [15]: 0.652
- glycan array binding signal (z-score) [16]: -0.675
- glycan array binding signal (z-score) [17]: -0.838
- glycan array binding signal (z-score) [18]: 1.62
- glycan array binding signal (z-score) [19]: 3.79
- glycan array binding signal (z-score) [20]: 4.56
- glycan array binding signal (z-score) [21]: 2.87
- glycan array binding signal (z-score) [22]: 2.88
- glycan array binding signal (z-score) [23]: -0.034
- glycan array binding signal (z-score) (Gal6S(b1-4)GlcNAc6S): -0.429
- glycan array binding signal (z-score) (GalNAc(b1-3)GlcNAc): 0.169
- glycan array binding signal (z-score) [24]: 1.25
- glycan array binding signal (z-score) (Glc(b1-4)Glc): 0.195

Reference: the supplement of paper PMC8728848
